Only some compounds are listed: those with a hit (about 6.6% of all), similar ones and a draw of the others.
FBA Mtb inh = Mtb FBA enzyme inhibitors, primary screen, biochemical, fluorescence, strain H37Rv; purified M. tuberculosis FBA, fluorescence read-out; inhibition, % at 1 µM; 360,000 compounds, 2.3% hits; AID 588726, 2011; in the data active means inhibition above about 27%;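 further: 0% = vehicle and 100% = reference inhibitor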
Anthrax LF prot = Bacillus anthracis LF protease inhibitors, primary screen, biochemical, multiplex microsphere, MLPCN library; Lethal factor (Bacillus anthracis), P15917; multiplex microsphere protease cleavage assay; inhibition, % at 10 µM; 360,000 compounds, 0.12% hits; AID 588501, 2011; further: plate controls were buffer without enzyme for full effect and enzyme alone for no effect
BoNT-A LC inh2 = BoNT/A light chain protease inhibitors, primary screen, biochemical, flow cytometry, MLPCN library; Botulinum neurotoxin type A light chain protease (Clostridium botulinum A str. ATCC 3502); multiplex microsphere protease substrate cleavage; inhibition, % at 10 µM; 360,000 compounds, 0.17% hits; further: plate controls were buffer without enzyme for full effect and enzyme alone for no effect
BoNT F protease = BoNT/F light chain protease inhibitors, primary screen, biochemical, flow cytometry, MLPCN library; Multiplex microsphere protease cleavage assay; 360,000 compounds, 0.22% hits; inhibition, % at 10 µM; AID 588497, 2011; in the data active means inhibition above about 35%, passing the limit was not always enough; inconclusive means no clear call, values can overlap the other calls; further: plate controls were buffer without enzyme for full effect and enzyme alone for no effect
Autofluor counter = counter-screen for toxin protease inhibitors: compound fluorescence. compound autofluorescence counterscreen, microsphere flow cytometry; hits give high values. fluorescence intensity (no concentration beside the values). 360,000 compounds, 3.1% hits; in the data active means fluorescence intensity above about 16000; inconclusive means no clear call, values can overlap the other calls
GDH-TPI counter = GDH-TPI coupling enzyme inhibitors, primary screen, artefact control for M. tuberculosis FBA inhibitor project, biochemical, absorbance, full deck; GDH-TPI coupled enzyme counterscreen, NADH absorbance; inhibition, % at 4.8 µM; 360,000 compounds, 1.2% hits; in the data active means inhibition above about 30%;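 further: 0% = DMSO wells and 100% = wells lacking the enzyme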
Active calls of the source: *; ? = inconclusive; . = no result shown; + = active, no number. Unless noted, no stated cut-off is given here; in the data, active means inhibition above about 30%; inconclusive means no clear call, values can overlap the other calls; inactive means below that.

SMILES	FBA Mtb inh	Anthrax LF prot	BoNT-A LC inh2	BoNT F protease	Autofluor counter	GDH-TPI counter
CC(C)OCCCNC(=O)c1ccc(CS(=O)(=O)Cc2ccccc2F)o1	2.9	-2.2	-0.3	0.2	20731*	0.0
CCCC(=O)Nc1nc2ccc(C(=O)OCC)cc2s1	1.6	-2.5	-0.3	-11.0	5645	-3.8
COc1ccc(C2(CNC(=O)c3ccccc3[N+](=O)[O-])CCOCC2)cc1	2.0	-0.4	-0.1	5.4	2511	0.0
CS(=O)(=O)N1N=C(c2ccc3nccnc3c2)CC1c1ccccc1 (configuration not stated)	-0.1	0.5	1.3	0.8	24132*	1.9
COc1ccc(NC(=O)C2CC(=O)NC3=C2C(=O)CC(C)(C)C3)cc1 (configuration not stated)	-2.3	-8.5	-3.4	-4.0	23174*	0.6
CCOC(=O)Nc1ccc(C(=O)Oc2ccccc2)c(O)c1	2.7	-4.7	?	-10.8	9578	4.2
COC(=O)CC/C(C)=N\Nc1ccc([N+](=O)[O-])cc1[N+](=O)[O-]	-0.9	-0.2	-1.4	-0.5	21329*	13.1
CCOC(=O)c1nn(-c2cccc(Cl)c2)c2nc(CC(C)C)c(C#N)c(=O)n12	4.8	4.2	-0.5	5.3	10003	0.3
O=C(c1ccccn1)N1CCN(S(=O)(=O)c2ccccc2)CC1	1.4	-2.0	0.8	0.5	4157	-1.3
CC1(C)CC(=O)c2sc(N3CCCCC3)nc2C1	-1.1	3.0	-0.2	-10.2	2408	41.9*
O=C(N/N=C\c1cn[nH]c1-c1ccccc1)c1ccc([N+](=O)[O-])cc1	0.3	0.1	-1.1	-13.6	2146	22.9
CCC(NC(=O)c1ccc([N+](=O)[O-])cc1[N+](=O)[O-])c1ccccc1 (configuration not stated)	2.4	2.0	-0.5	-10.8	3708	3.5
COc1cc(NC(=O)COc2cc(C)cc3oc(=O)c(C)c(C)c23)cc(OC)c1OC	0.9	-1.7	0.0	5.0	4436	5.1
CNC(=O)c1cc2ccc(OC)cc2oc1=O	+	-2.4	-1.0	-9.6	4349	29.9
COc1ccc(Nc2nc(N)nc(C(F)(F)F)n2)c(OC)c1	0.3	-8.7	5.5	6.1	17527*	-4.8
CCOC(=O)N1CCN(C(=O)CN(Cc2ccc(Cl)cc2)S(C)(=O)=O)CC1	2.2	1.1	0.4	5.5	2834	0.0
CC(C)CCSc1nc(N2CCOCC2)c2c(c1C#N)CC(C)(C)OC2	-1.3	-10.8	3.5	3.8	19440*	18.2
Cc1cccc(N=Nc2cnc(N)s2)c1	-12.6	-13.8	-0.5	-16.0	5414	3.8
COc1ccccc1NC(=O)Nn1cnnc1	3.0	-2.5	-0.2	-1.9	2430	11.2
COC(=O)CN(C#N)c1nc(OC)nc(N(C)C)n1	-2.6	-1.0	-1.7	-1.4	17155*	-5.7
Cc1ccc(COc2coc(CO)cc2=O)cc1	1.5	-1.5	0.2	4.8	5441	-7.3
COc1cc(NC(=O)Cc2nn(C)c(=O)c3ccccc23)cc(OC)c1OC	-0.4	-0.9	?	-2.6	17080*	6.4
C/C(CC(=O)Nc1ccc(F)cc1)=N\NC(=O)COc1ccccc1	1.3	-0.6	-0.1	4.5	2073	-1.9
O=C(O)C/C(=C\c1cc(Br)cs1)c1nc2ccccc2o1	0.3	0.0	-1.0	1.3	5212	27.1
CCOc1ccc(-c2noc(CCC(N)=O)n2)cc1OCC	-1.3	-2.0	-3.0	-3.9	21943*	-5.7
SMILES	FBA Mtb inh	Anthrax LF prot	BoNT-A LC inh2	BoNT F protease	Autofluor counter	GDH-TPI counter
COc1cccc(/C=C/C(=O)OCC(=O)NC2CCCC2)c1	20.2	-4.5	-0.2	-9.4	2856	8.8
N#CC1=C(N)SC(N)=C(C#N)C1C1C=CCCC1 (configuration not stated)	5.4	-2.2	1.5	3.4	19353*	-9.0
Cc1ccc(Sc2ccc(S(=O)(=O)Nc3ccc(CC(=O)O)cc3)cc2)cc1C	-1.1	1.2	-0.7	6.4	?	6.3
CCn1c(SCC(=O)N2CCCc3ccccc32)nnc1-c1cccs1	-0.2	-1.8	-2.3	-5.1	16895*	2.8
COc1c(/C=N/Nc2ccc(C(=O)O)cc2)c(CCN(C)C(C)=O)cc2c1OCO2	-1.8	-2.8	-1.1	3.9	5498	36.7*
CC(C)CNc1oc(-c2ccc(F)cc2)nc1C#N	127.9*	-4.1	-0.4	-4.7	5568	13.9

High-throughput results as filed in PubChem.
